Data published in PubChem BioAssay (NCI).
About 83,000 compounds went through this panel and 20% of them were active in at least one assay; those are over-represented in the sample as a whole.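 Note: values are percent growth. 100 is the growth of untreated cells, values between 100 and 0 indicate rising inhibition; between -100 and 0 indicates cell death.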 Activity calls are given as the source filed them. Rule for the calls: active = growth percent below 10; inactive = the rest.

System: MDA-MB-468 breast
Assay: NCI-60 one-dose screen, 48 h (100 = growth as untreated, 0 = no growth, -100 = all killed)
Conditions: 10 µM unless noted

| SMILES | growth |
| --- | --- |
| Cc1csc(-c2ccc3c(c2)COC3(CCCN(C)C)c2ccc(F)cc2)c1 (centres undefined) | 31.1% (inactive) |
| CCCCOC(=O)c1ccc(NC(=O)C(C)N2CCOCC2)cc1 (centres undefined) | 97% (inactive) |
| CCN(CC)CCNc1ccc(CO)c2oc3cc(Cl)ccc3c(=O)c12 | 68.1% (inactive) |
| O=c1c2ccccc2nc(COc2ccccc2)n1NS(=O)(=O)c1ccc(Cl)cc1 | 40.4% (inactive) |
| Cn1c(=O)c2c(nc3n2CCN(CCc2ccc(OCCN4CCOCC4)cc2)C3)n(C)c1=O | 97.9% (inactive) |
| COc1cc2oc(-c3cccc(C(=O)Nc4ccc(Cl)cc4)c3)cc(=O)c2c(OC)c1OC | 43.6% (inactive) |
| OC(c1ccc(F)c(C(F)(F)F)c1)c1cnccc1NC1CCCCC1 (centres undefined) | 9.9% (active) |
| COc1ccc(/C=C2\C(=O)N=C3N2NC(c2cc(Br)ccc2O)C=C(C)N3c2ccccc2)cc1 (centres undefined) | 90.7% (inactive) |
| CCCCCCCCCCCCCCCC(=O)NS(=O)(=O)OC[C@H]1O[C@@H](n2cnc3c(N)ncnc32)[C@H](O)[C@@H]1O | -51.5% (active) |
| CC(=O)/C(=C/c1cccc(Cl)c1)C(=O)c1ccccc1 | 99.2% (inactive) |
| COc1cc(-c2nn(-c3ccc(C(=O)O)cc3)cc2C(=O)O)ccc1O | 103% (inactive) |
| COc1cccc(-c2cc(-c3cccs3)c(C#N)c(=O)[nH]2)c1 | 107% (inactive) |
| Cc1cc(Cl)ccc1Nc1nc(C(F)(F)F)ccc1C(=O)N/N=C/c1ccccc1Cl | 6.05% (active) |
| COc1ccc2c(c1)cn1c3ccc(OC)cc3[nH]c(=O)c21 | -12% (active) |
